Results published in PubChem BioAssay AID504720 (Sanford-Burnham Center for Chemical Genomics, 2011).
About 1,100 (0.31%) of roughly 350,000 compounds were called active. No stated cut-off is given here; in the data, active means activation above about 50%; inactive means the rest. Only a selection was taken, and actives are over-represented in it overall.

What follows are molecules tested against Endoribonuclease toxin MazF (Escherichia coli (strain K12)) (UniProt P0AE70) (assay: activators of E. coli MazEF toxin-antitoxin RNase, primary screen, biochemical, fluorescence, uHTS (AID 504720)). Conditions: FAM/BHQ RNA-DNA oligo cleavage fluorescence, 5 h, at 20 µM, active compounds read high.
Endoribonuclease toxin MazF (Escherichia coli (strain K12)), sequence (P0AE70 whole entry, looked up): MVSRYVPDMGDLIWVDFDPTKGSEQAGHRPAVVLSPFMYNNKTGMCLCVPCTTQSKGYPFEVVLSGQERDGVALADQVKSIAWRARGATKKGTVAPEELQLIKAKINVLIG

| Structure (SMILES) | activation |
| --- | --- |
| O=c1o[nH]c(-c2ccccc2)c1N=Nc1c(F)cccc1Cl | -10.5% (inactive) |
| C/C(=N\NC(=O)COc1c(C)cccc1C)c1cccs1 | -0.53% (inactive) |
| CC1CC(C)CN(S(=O)(=O)c2cccc(C(=O)N3C(=O)c4cccc(N)c4C3=O)c2)C1 (stereo unspecified) | 3.79% (inactive) |
| CN=C(c1ccccc1)c1c(C)cccc1C | 0.32% (inactive) |
| Cn1c2ccccc2n2c(=O)c(=O)n(CC(=O)c3ccc(F)cc3)nc12 | -20.6% (inactive) |
| COc1ccc(N=Cc2c(O)n(C)c(=O)[nH]c2=O)cc1 | -3.16% (inactive) |
| COCCCNc1nc2c(-c3cccc(C)c3)nnn2c2ccc(Cl)cc12 | 6.31% (inactive) |
| CCOc1ccc(/C=C/C(=O)OCC(=O)c2ccccc2OC)cc1OC | -8.54% (inactive) |
| CCOC(=O)c1cc(NC(=O)c2cccnc2)ccn1 | 0.906% (inactive) |
| O=C(COC(=O)c1ccccc1C(=O)N1CCN(c2ccccc2)CC1)NCc1ccccc1 | 67.3% (active) |
| COc1ccc(N=C2C=CC(=O)O2)cc1 | 6.95% (inactive) |
| O=C(CN1CCN(Cc2ccc(F)cc2Cl)C1=O)NCc1cccs1 | 2.52% (inactive) |
| Cc1ccc(CNC(=O)CSc2nnc3c(n2)[nH]c2ccc(F)cc23)cc1 | 18.4% (inactive) |
| CCN(CC)S(=O)(=O)c1cc([N+](=O)[O-])ccc1NNC(=O)Nc1ccccc1 | 3.61% (inactive) |
| Cc1ccsc1CNn1cnnc1SCc1ccccc1F | 54.5% (active) |
| COc1cc(C(=O)NCc2nnc(SCC(=O)Nc3nc4ccc(C)cc4s3)o2)cc(OC)c1OC | 12.4% (inactive) |
| CN(C)c1ccc(/C=C2\NC(=S)N(Cc3ccccc3)C2=O)cc1 | 56.4% (active) |
| COc1cc(C(c2c(O)c3ccccc3oc2=O)c2c(C)n(C)n(-c3ccccc3)c2=O)ccc1O (stereo unspecified) | 0.237% (inactive) |
| CCN(CC(=O)NCc1cccs1)C(=O)c1cccc(S(=O)(=O)Nc2ccccc2OC)c1 | 2.02% (inactive) |

| Structure (SMILES) | activation |
| --- | --- |
| CCC(=O)Nc1cccc(NC(=O)c2cccnc2)c1 | 335% (active) |
| O=C(NCCSc1ncc(-c2ccccc2)[nH]1)c1ccco1 | 3.87% (inactive) |
| COc1ccc(CNC(=O)CCC(=O)Nc2nnc(C(C)C)s2)cc1 | 7.7% (inactive) |
| COc1ccc(NC(=O)c2cc([N+](=O)[O-])ccc2NC(=O)CNC2CCCCC2C)c(OC)c1 (stereo unspecified) | 5.61% (inactive) |
| COc1ccc(N2CCN(Cc3ccc(Br)s3)CC2)cc1 | -3.28% (inactive) |
| CC(=O)N1C(=O)/C(=C2\SC(=S)N(NC(=O)c3ccc(O)cc3)C2=O)c2ccccc21 | 4.76% (inactive) |
| CC[C@@H]1Cc2cc(O)ccc2C2=C1c1ccc(O)cc1C[C@H]2CC | 84.7% (active) |
| COc1cc(/C=N/NC(=O)c2cccnc2)ccc1OC(=O)c1cccc(Br)c1 | 8.67% (inactive) |
| COc1ccc(CCNC(=O)c2nnc(CS(=O)(=O)c3ccccc3)o2)cc1OC | 6.35% (inactive) |
| O=C1NC(=O)N(c2ccc(F)cc2)C(=O)/C1=C/c1ccc2c(c1)CCCN2Cc1ccccc1 | 50.1% (active) |
| Cc1nc([N+](=O)[O-])cn1CC(=O)Nc1ccc(Cl)cc1 | 7.49% (inactive) |
| CCc1ccc2nc(Nc3ncc(C(C)=O)c(C)n3)nc(C)c2c1 | -3.52% (inactive) |
| CCOc1ccc(N2C(=O)/C(=C/c3ccc(C)o3)N(C)C2=S)cc1 | 53.2% (active) |
| CCOc1ccc(C(C(=O)NCCOC)N(CCOC)C(=O)CCC(=O)Nc2ccccn2)cc1 (stereo unspecified) | -1.66% (inactive) |
| O=C(NCCOc1ccccc1)N1[C@H]2CC[C@@H]1C=C(c1ccc(F)cc1OCc1ccccc1)C2 | -1.59% (inactive) |
| Cc1ccc(-c2nn(-c3ccccc3)cc2/C=C2\SC(=S)N(CCCCCC(=O)O)C2=O)o1 | 3200% (active) |
| CCCCN=C1C([N+](=O)[O-])=CC=C2C1=NC1(CCCCC1)N2O | 8.1% (inactive) |
| COC(C/C=C/C(=O)[C@@H](C)OCc1ccccc1)OC | -1.24% (inactive) |
| CCOC(=O)N1CCN(C(=O)c2ccc3nc4cc(Cl)ccc4c(=O)n3c2)CC1 | -2.93% (inactive) |

| Structure (SMILES) | activation |
| --- | --- |
| Cc1[nH]c(C)c(S(=O)(=O)N2CCC(C)CC2)c1C(=O)N1CCCC1 | 1.65% (inactive) |
| c1ccc(-c2cn3c(n2)CCc2ccc4cccnc4c2-3)cc1 | 4.41% (inactive) |
| C=CC[C@@H](CC(=O)NCCO)C(=O)N[C@H](C)COC(=O)[C@@H](CC=C)CC(=O)OC(C)(C)C | -0.071% (inactive) |
| NC1=NC(=O)C(Cc2cccc(Cl)c2Cl)S1 (stereo unspecified) | -10% (inactive) |
| CCn1nc(C(=O)NNC(=O)C2CSC3(C)CCC(=O)N23)c2ccccc2c1=O (stereo unspecified) | 1.5% (inactive) |
| CC(=O)NC(C)(C)C1CC=C(C)/C(=N\O)C1 (stereo unspecified) | 6.07% (inactive) |
| O=C(CN1CCOCC1)Nc1ccccc1 | 6.62% (inactive) |
| O=C(NCCCNC(=O)NC1CCCCC1)NC1CCCCC1 | 6.46% (inactive) |
| COCCNc1nc(-c2ccccc2)nc2c1oc1ccccc12 | 10.6% (inactive) |
| NC(CSC(c1ccccc1)(c1ccccc1)c1ccc(-c2ccccc2)cc1)C(=O)O (stereo unspecified) | -7.6% (inactive) |
| O=C(CCN1C(=O)/C(=C/c2cccs2)SC1=S)NNC(=O)c1cccc(O)c1 | 96.7% (active) |
| Cn1nc(C(F)(F)F)cc1-c1ccc(/C=C(\C#N)C(=O)c2cccc(C(F)(F)F)c2)s1 | 730% (active) |
| O=c1c2ccccc2nc(/C=C/c2ccco2)n1-c1ccccc1O | -0.876% (inactive) |
| Oc1ccc(N2CCN(C(=S)NCc3ccccc3)CC2)cc1 | -1.54% (inactive) |
| CCN1C[C@@H]2[C@@H]3C(=O)N(Cc4ccccc4)C(=O)[C@@H]3[C@](Cc3ccccc3)(C(=O)OC)N2C1=NC1CCCCC1 | 37.9% (inactive) |
| CN1C(=O)C(CC(N)=O)N(NC(=O)c2ccc(Cl)cc2)C1=S (stereo unspecified) | -6.03% (inactive) |
| CCOCCCNC(=O)C(NC(=O)c1ccccc1O)c1ccccc1 (stereo unspecified) | -12.8% (inactive) |
| CCC(C(=O)NC1CCCCC1)N(C(=O)c1snc(C(N)=O)c1N)c1ccc(OC)cc1OC (stereo unspecified) | 8.72% (inactive) |
